Assay outcomes from PubChem BioAssay.
Hits are enriched below; roughly 32% of the tested compounds scored in any of these assays.
CYP2C9 act: human CYP2C9 activators, primary screen, biochemical, luminescence; hit rate 1.4% among 96,000; AID 1024, 2008; recombinant CYP2C9, luciferin-H conversion; active compounds read high; factor 1 = untreated enzyme, 0 = blocked; activation factor at 5 µM; Cytochrome P450 2C9 (Homo sapiens), P11712;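 active = activation factor of 2 or more for CYP2C9 at a 5 µM dose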;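 note: 0 = sulfaphenazole-blocked wells and 1 = vehicle-only wells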
CYP2C19 inh: blockers of cytochrome P450 2C19 activity – biochemical, luminescence, ADME assay, primary screen. P33261. CYP2C19 Supersomes, luciferin-H EGE luminescence, 30 min. inhibition, % at 5 µM. hit rate 21% among 96,000;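 active = CYP2C19 inhibition above a set limit at 5 µM in the primary screen, cut at about 50% in these data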;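 note: plate controls were negative control wells for no effect and 2.5 mM tranylcypromine positive control for full effect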
Target sequence (P33261 whole entry, looked up): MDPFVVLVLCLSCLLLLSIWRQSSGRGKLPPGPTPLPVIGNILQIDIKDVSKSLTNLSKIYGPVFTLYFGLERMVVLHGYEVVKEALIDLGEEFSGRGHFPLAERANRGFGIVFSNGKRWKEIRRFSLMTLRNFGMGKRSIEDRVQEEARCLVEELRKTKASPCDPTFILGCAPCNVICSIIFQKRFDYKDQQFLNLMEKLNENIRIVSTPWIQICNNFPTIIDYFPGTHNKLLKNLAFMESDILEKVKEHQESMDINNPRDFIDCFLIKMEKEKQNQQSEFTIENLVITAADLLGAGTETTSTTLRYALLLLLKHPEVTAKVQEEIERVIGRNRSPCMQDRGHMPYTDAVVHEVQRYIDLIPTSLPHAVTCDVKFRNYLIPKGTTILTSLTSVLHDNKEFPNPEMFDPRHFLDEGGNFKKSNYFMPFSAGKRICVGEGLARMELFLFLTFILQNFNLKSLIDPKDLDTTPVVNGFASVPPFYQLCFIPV
PostGolgi yeast: phenotypic screen on post-Golgi transport, primary screen. inhibition, % at 10 µM. post-Golgi transport phenotypic cell assay. hit rate 0.9% among 98,000;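 note: yeast cells grown in 1536-well plates; yeast grown about 18 h at 30C before absorbance read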
CYP2C9 inhib: blockers of cytochrome P450 2C9 activity – biochemical, luminescence, ADME assay, primary screen | CYP2C9 Supersomes, luciferin-H conversion | hit rate 20% among 96,000 | P11712 | inhibition, % at 5 µM;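 active = blocking of liver enzyme CYP2C9 beyond about 50% at 5 µM, limit read from the data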
CYP2C19 act: human CYP2C19 activators, primary screen, biochemical, luminescence; Cytochrome P450 2C19 (Homo sapiens), P33261; recombinant CYP2C19, luciferin-H EGE luminescence; active compounds read high; 0 = fully inhibited enzyme, 1 = untreated enzyme; activation factor at 5 µM; 96,000 tested, under 10 active; AID 1025, 2008;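 active = activation factor of at least 2 at 5 µM in the primary screen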;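 note: 0 = wells with 2.5 mM tranylcypromine and 1 = vehicle-only wells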
PostGolgi ctrl: growth inhibition of yeast control strain, primary screen, counter-screen for post-Golgi transport modulator project; efflux-deficient yeast background strain, growth absorbance A615, 16 h; inhibition, % at 10 µM; hit rate 5% among 98,000
An asterisk follows results filed as active; . = not tested or not shown. Cut-off read from the data, not from the text of the source, unless noted: active = inhibition above about 30%; inactive = the rest.

SMILES	CYP2C9 act	CYP2C19 inh	PostGolgi yeast	CYP2C9 inhib	CYP2C19 act	PostGolgi ctrl
COc1ccccc1NC(=O)Nc1ncccc1C	1.2	5.7	-0.2	-18.1	0.9	-3.6
CCN(CC)C(=O)CSc1nc2ccccc2c(=O)[nH]1	0.9	-4.0	15.2	12.9	1	5.7
COc1ccc(NC(=O)COC(=O)CCCc2c[nH]c3ccccc23)cc1	0.2	83.9*	-1.4	81.2*	0.2	1.3
Cc1ccc(-c2nc3cc(NC(=O)C(C)C)ccc3o2)cc1C	.	.	-8.0	.	.	17.7
C=CCSc1nnc(-c2cc3c(s2)-c2ccccc2CC3)o1	1	3.8	5.4	-1.5	1	8.7
CCCCCN(C(=O)COC(=O)c1ccc(Br)o1)c1c(N)n(CCCC)c(=O)[nH]c1=O	0.9	-1.0	3.8	7.4	1	23.2
CC1CCN(c2ncnc3c2cnn3Cc2ccc(Cl)cc2)CC1	0.2	38.3	-8.0	75.8*	0.6	28.0
Cc1nc2sc3c(c2c(=O)o1)CCCC3	0.9	-1.3	10.3	14.4	1	0.3
COc1ccc(-c2cc(C(=O)NCCN3CCOCC3)c3ccccc3n2)cc1	0.5	24.0	-4.0	52.0*	0.8	7.5
CC(C)C(OC(=O)c1cc2sccc2n1C)C(=O)NCC1CCCO1 (stereo not drawn)	0.6	56.5*	-8.8	43.3	0.4	1.8
COc1cccc(NS(=O)(=O)c2ccc3[nH]cc(C(=O)NCCC(C)C)c(=O)c3c2)c1	0.3	12.6	8.6	69.8*	0.9	40.8*
COc1ccc(/C=N/n2c(SC)nnc2-c2ccccc2)cc1C	0.7	54.1*	-1.3	32.3	0.5	42.9*
CCOC(=O)c1sc(NC(=O)CSc2nc3c(c(-c4ccc(OC)cc4)c2C#N)CCCC3)c(C#N)c1C	0.4	30.3	-7.2	64.5*	0.7	-5.2
Oc1ccc(Cl)cc1C1=NCCNC(C(F)(F)C(F)F)=C1	1	1.7	-4.9	3.3	1	4.7
CCOc1ccc(NC(=O)C(C)Oc2ccccc2C(=O)Nc2ccc(C)c(Cl)c2)cc1 (stereo not drawn)	.	.	3.6	.	.	1.1
CCOC(=O)Cn1cnc2c(C#N)c3n(c2c1=O)CCCCC3	1	2.0	4.2	3.7	1	0.3
Nc1nnc(SCc2cccc(C(F)(F)F)c2)s1	1.3	95.5*	1.3	-26.4	0	11.0
Cc1cc(C(=O)CSc2nnc(-c3cccs3)o2)c(C)n1-c1ccccc1	0.1	66.4*	-2.1	89.4*	0.3	19.8
Cc1nn(Cc2ccccc2Cl)c2sc(C(=O)NCCCn3ccnc3)cc12	0	89.9*	-5.5	99.9*	0.1	8.2
Clc1ccc(-n2nnnc2-c2ccccc2)cc1	0.4	97.7*	16.9	61.4*	0	7.8
CCCn1c(N)c(C(c2ccc(C(=O)OC)cc2)N2CCN(c3ccccc3)CC2)c(=O)[nH]c1=O (stereo not drawn)	0.9	-11.3	-22.6	11.9	1.1	-3.3
CC(C)(C)NS(=O)(=O)c1ccc(N2C(=O)c3ccccc3C2=O)cc1	0.8	18.9	16.1	21.6	0.8	9.2
CCc1ccc(NC(=S)NC2CC3CCCC(C2)N3Cc2cccs2)cc1 (stereo not drawn)	0.7	30.2	0.3	30.5	0.7	-1.9
CC(C)CN(CC(C)C)S(=O)(=O)N1CCC(C(=O)NC2CCCCCCC2)CC1	0.9	3.3	-9.8	8.8	1	8.4
Cc1cccc(NC(=O)CC2SC(=O)N(c3ccccc3)C2=O)c1 (stereo not drawn)	0.7	4.3	-3.7	30.0	1	-2.5
SMILES	CYP2C9 act	CYP2C19 inh	PostGolgi yeast	CYP2C9 inhib	CYP2C19 act	PostGolgi ctrl
O=C(C1CCCN(S(=O)(=O)c2ccccc2)C1)N1CCCc2ccccc21 (stereo not drawn)	.	.	-0.6	.	.	35.5*
COc1ccc(/C=N/NS(=O)(=O)c2ccccc2)cc1OS(=O)(=O)c1ccc(C)cc1	0.1	52.0*	0.5	92.7*	0.5	13.6
c1nc2nc3c(c(N4CCOCC4)n2n1)CCCC3	1	0.6	7.9	-2.8	1	3.4
Cc1ccc(NC(=S)NCCC(c2ccccc2)c2ccccc2)c(C)c1	0.4	61.2*	0.0	58.8*	0.4	5.0
Cc1cc2c(n1-c1ccc(Br)cc1)CC(C)(C)CC2=O	1	67.4*	0.3	2.7	0.3	40.0*
CCCc1cc(-c2ccc(O)c(OCC)c2)c(C#N)c(N)n1	0.2	90.2*	8.4	82.5*	0.1	29.5
COC(=O)Nc1ccc(S(=O)(=O)N2CCCCC2C(=O)NCc2ccco2)cc1 (stereo not drawn)	1	41.7	-0.5	0.1	0.6	0.6
Cc1cc(NS(=O)(=O)c2ccc(NC(=O)Nc3ccccc3)cc2)no1	0.9	0.8	19.8	6.8	1	2.5
CCOc1ccccc1NC(=S)NCc1ccco1	1.3	87.2*	-3.2	-31.4	0.1	5.6
COc1ccc(C(=O)OCCNC(=O)c2c(Cl)nc3ccccn23)cc1	0.6	75.0*	5.9	44.6	0.3	35.9*
O=C(O)c1cnc(-c2ccccc2)nc1Sc1ccc(Cl)cc1	0.4	3.5	-3.8	61.0*	1	23.1
COc1ccc2c(CC(=O)Nc3ccc(OC)c(NS(=O)(=O)c4ccc(F)cc4)c3)coc2c1	0.3	72.4*	0.1	74.1*	0.3	14.3
O=C(CSc1nnc(-c2ccccc2)o1)Nc1ccccc1F	0.7	57.4*	0.6	28.9	0.4	3.0
COc1ccc(CCNC(=O)c2ccc(CNS(=O)(=O)c3cc(C)ccc3C)cc2)cc1OC	0	76.0*	0.5	99.8*	0.2	-3.8
COc1ccc(CC(=O)Nc2cc(C)c3c(=O)oc4ccccc4c3n2)cc1	0.9	-0.6	.	12.3	1	.
CCCc1nc(SCc2ccccn2)c2c(=O)n(C)c(=O)n(C)c2n1	0.3	44.8	1.8	70.9*	0.6	28.9
Cc1cc(C)nc(NC(=O)C(C)C)n1	0.8	-0.8	1.3	15.5	1	3.3
CCOC(=O)c1cc(C(=O)OCC)c2cccc(C)n2c1=O	0.9	-4.1	-7.0	6.5	1	1.9
CC(=O)Nc1ccc(S(=O)(=O)Nc2nnc(C3CCCCC3)s2)cc1	0.8	-12.1	-3.8	21.7	1.1	-0.7
[O-][n+]1onc2c3cc(-c4ccccc4)nnc3ccc21	0.8	10.7	-2.7	19.4	0.9	2.5
